IMPase inh – membrane-permeable compound that blocks inositol monophosphatase; P97697; CHO-M1 cells, IP1 accumulation, HTRF TR-FRET ratio; inhibition (IP1 accumulation), % at 46.1 µM; 120,000 tested, under 10 active; AID 901; active = well fitted curve in the direction sought with a large enough effect in the signal ratio, not every such curve was filed as active; inconclusive = small, poorly fitted or top-dose-only effect, or a change in a side signal; inactive = no such curve, though single readings can be large or run the other way; the % refers to the signal ratio;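 also: cells stimulated with carbachol in lithium chloride buffer; higher means more IMPase inhibition seen as more IP1 and lower FRET ratio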
Target sequence (P97697 whole entry, looked up): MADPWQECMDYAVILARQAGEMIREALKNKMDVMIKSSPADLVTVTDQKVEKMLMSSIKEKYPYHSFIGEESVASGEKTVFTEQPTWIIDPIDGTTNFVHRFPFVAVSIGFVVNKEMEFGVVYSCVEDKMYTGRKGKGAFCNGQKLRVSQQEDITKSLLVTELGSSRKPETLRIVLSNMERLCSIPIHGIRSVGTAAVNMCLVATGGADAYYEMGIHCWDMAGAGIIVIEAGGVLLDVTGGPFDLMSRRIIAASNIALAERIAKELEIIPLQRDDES
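Cellular IMPase inhibition is scored as a rise in cytosolic IP1, detected by competitive TR-FRET between d2-labelled IP1 and a europium anti-IP1 antibody. M1-expressing CHO cells were stimulated with carbachol for 30 min at 37C, with lithium (50 mM LiCl) present in the buffer.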
HPGD inh – HPGD (human) dehydrogenase inhibition; P15428; purified HPGD, NADH fluorescence kinetic, PGE2 substrate; Potency, µM, hits mostly inhibitors; AID 894; hit rate 4.3% among 150,000
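20 nM HPGD preincubated 15 min at room temperature with compound in 50 mM Tris-HCl pH 8, 0.01% Tween 20. Started with 1 mM NAD+ and 30 uM prostaglandin E2; NADH fluorescence (360/450 nm) read 5 times over 30-s intervals, last minus first.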
ALDH1A1 inh – inhibitors of human aldehyde dehydrogenase 1A1 | P00352 | Purified ALDH1A1, NADH fluorescence, propionaldehyde substrate | Potency, µM (top dose mostly 75.3 µM), usual class: inhibitors | hit rate 7.3% among 220,000 | AID 1030
Numbers stand for hits; n = inactive; u = inconclusive; x = not tested or not shown; ! = not confirmed by another sample; [ ] = another dose, or the depositor's remark. Hits are enriched below; roughly 9% of the tested compounds scored in any of these assays. Unless noted, calls follow the shape of the dose curve; as a rule, active = well fitted inhibition curve with a large enough effect (not every such curve was filed as active); inconclusive = small, poorly fitted or top-dose-only effect, or another doubt; inactive = no such curve, though single readings can be large or run the other way.

SMILES	IMPase inh	HPGD inh	ALDH1A1 inh
CCBr	x	n	u
CC(=O)c1ccc2c(c1)C1C(Cl)C(Sc3ccccc3[N+](=O)[O-])CC1C(C(=O)O)N2 (stereo not given)	n	u	1.78µM
Oc1cc(Cl)ccc1Oc1ccc(Cl)cc1Cl	x	7.94µM	n
CN1C(=O)C(=Cc2c(OCc3cnc(Cl)s3)ccc3ccccc23)C(=O)N(C)C1=O	x	x	2.24µM
COc1ccc(C(=O)C2CCCN(Cc3ccccn3)C2)c(OC)c1 (stereo not given)	x	x	n
COc1ccc(C(=O)c2c(C)n(CCN3CCOCC3)c3cc(I)ccc23)cc1	n	n	5.01µM
COC(=O)N1CCC2(CCCN(C)C2)CC1	x	n	n
COC(=O)[C@@]1(Cc2ccccc2)[C@H]2c3cc(C(=O)N(C)C)n(C)c3C[C@H]2CN1C(=O)c1ccccc1	x	n	n
CN(C)CCCc1c[nH]c2ccccc12	x	n	n[13.5 µM]
CCn1cc(C(=O)c2ccccc2)c2ccccc21	n	n	n
CCCn1c(C(=O)c2ccc(OC)cc2)nc2ccccc21	x	x	n
CC1C(=O)OC2C(O)C34C5OC(=O)[C@@]3(OC3OC(=O)[C@H](O)[C@]34C(C(C)(C)C)C5O)[C@]12O (stereo not given in full)	x	n	n
Cn1ccc(NC(=O)CCl)n1	x	x	20µM
COCCCOc1ccnc(CS(=O)c2nc3ccccc3[nH]2)c1C (stereo not given)	x	u	5.97µM
COc1cccc(C(=O)N2CCN(Cc3ccccn3)CC2)c1OC	n	n	7.08µM
Oc1cc(Cl)ccc1Cl	x	n	u
O=C(O)CSCC(=O)O	x	n	n[13.5 µM]
C[C@@](Br)(C(=O)O)[C@H](Br)C(=O)O	x	n	n[13.5 µM]
COc1ccc(C2SCC(=O)Nc3c2c(C)nn3-c2ccccc2)cc1 (stereo not given)	n	12.6µM	n
O=C(Nc1cccc(F)c1)N1CCC2(CC1)CCN(C(=O)Oc1ccccc1)CC2	x	n	u
CC(=O)Nc1ccc(S(=O)(=O)N2CCSC2c2ccc(C)cc2)cc1 (stereo not given)	n	n	u
C[C@H]1CCC/C=C/C2C[C@H](O)C[C@H]2[C@H](O)/C=C/C(=O)O1 (stereo not given in full)	x	n	n
c1ccc(N=NNc2ccccc2)cc1	x	n	n
CN1C[C@@H](C(=O)N[C@@]2(C)O[C@]3(O)C4CCCN4C(=O)[C@@H](Cc4ccccc4)N3C2=O)C=C2c3cccc4[nH]cc(c34)C[C@@H]21 (stereo not given in full)	n	n	u
Cc1c(OCC(F)(F)F)ccnc1CS(=O)c1nc2ccccc2[nH]1 (stereo not given)	n	u	n
SMILES	IMPase inh	HPGD inh	ALDH1A1 inh
ClCC[N+]12CC[N+](CCCl)(CC1)C2 (tested in a mixture with another compound)	x	n	u
CCN[C@]1(c2cccs2)CCCCC1=O	n	n	n
NCC(=O)c1ccccc1	x	n	u
c1cc(CN2CCC3(CCNCC3)CC2)ccn1	x	u	n
O=C(O)c1cccc2c1NC(C(=O)O)C1CC(Sc3ccccc3[N+](=O)[O-])C(Cl)C21 (stereo not given)	n	u	n
Cc1ccc(-n2nc(C)c3c2NC(=O)CSC3c2ccc3c(c2)OCO3)cc1 (stereo not given)	n	17.8µM	u
CCn1c(O)c(C=NCc2cccs2)c(=O)n(CC)c1=S	n	n	u
Cc1nn(C2CCOC(C)(C)C2)c2c1C(c1ccc(OC(C)C)cc1)SCC(=O)N2 (stereo not given)	n	n	u
C[CH2][Hg][S]c1ccccc1C(=O)O	x	0.282µM	0.178µM
c1cnc(N2CCC3(CCNCC3)CC2)nc1	x	n	n
O=S(=O)(O)F	x	n	n
C[C@@H]1C[C@@H](O)[C@@]2(O)[C@]13CC(=O)OC[C@]2(C)[C@@](C)(O)C(=O)C3	x	n	n
CC1=C2[C@@H]3OC(=O)[C@@H](C)[C@@H]3CC[C@]2(C)C=CC1=O	n	n	n
O=C1CC2(CCCC2)CC(=O)N1CCCCN1CCN(c2ncccn2)CC1	n	n	3.55µM
C[C@H]1CCCC(=O)CCC/C=C/c2cc(O)cc(O)c2C(=O)O1	n	14.1µM!	14.1µM
O=C(CCl)NN=C(c1ccccc1)c1ccccc1	x	x	0.0126µM
O.O.[NH-]C1(C(=O)O)CCCC1.[NH-]C1(C(=O)O)CCCC1.[Ni+2]	x	n	n[13.5 µM]
O=C(O)[C@H]1C2c3ccccc3C(c3ccccc32)[C@@H]1C(=O)NCC1CC1	x	n	n[13.5 µM]
O=C1NO[C@@H]2CN[C@@H](C(=O)O)[C@H]12	x	n	n
O=c1c(O)c(-c2ccc(O)c(O)c2)oc2c(O)c(O)cc(O)c12	x	17.8µM	35.5µM
CCCC(C)n1[nH]c(=O)c2c1NC(=O)CSC2c1ccc(OC)cc1 (stereo not given)	n	n	n
